Source: PubChem BioAssay (National Center for Advancing Translational Sciences (NCATS))
Pf Dd2 inh: qHTS Primary assay for Inhibitors of Plasmodium falciparum Dd2 growth in vitro | 4.3% of 120,000 active | Potency, µM (top dose mostly 28.9 µM), without a hit: at the top dose activity, negative = inhibition, usual class: inhibitors | P. falciparum Dd2 growth, SYBR Green, 72 h; active means well fitted inhibition curve with a large enough effect;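 further: plate controls were DMSO vehicle for no effect and reference drug for full effect; nearly all actives have a fitted effect of over 65% in size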
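Infected erythrocytes (Dd2, 0.3% parasitemia, 2.5% hematocrit final) are added to compound in RPMI-1640/Albumax II medium, grown 72 h at 37C in low oxygen, then lysed with saponin/Triton-X containing SYBR Green and read by fluorescence.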
An asterisk follows results filed as active; [ ] = dose if it differs, or a comment. The full list was thinned out, with hits kept by preference. Potency means the concentration at half of the fitted maximal effect.

For O=C(Nc1ccccc1)N1CCC2(CC1)SCC(=O)N2c1ccc(Cl)cc1 the results were Pf Dd2 inh inactive.
`Cc1cc(Cn2cc3c4c(cccc42)[C@H](CC(C)C)N[C@H](C(=O)NCCN(C)C)C3)no1` gave Pf Dd2 inh 7.9µM*.
Screening FC(F)(F)Oc1ccc(CNC2(Cc3cc(CN4CCOCC4)on3)COC2)cc1 returned Pf Dd2 inh 24%[44.1 µM].
Screening CCOc1ccc(-c2nc(C3CC(=O)N(c4ccc(OC)cc4)C3)no2)cc1 (stereo not drawn) returned Pf Dd2 inh -26%.
For Cc1cccc(-c2ccc3c(c2)C(=O)N2CC[C@H](NC(=O)NC(C)C)C[C@H]2C(=O)N3)c1C the results were Pf Dd2 inh -4%[44.1 µM].
`Cc1ccc(NC(=O)c2cnn3c2NC(c2ccccc2)=CC3c2ccccc2)cc1` (stereo not drawn) gave Pf Dd2 inh inactive.
CCOc1ccc(-c2noc(CSc3nnc(Cc4ccccc4)n3-c3cccc(C)c3)n2)cc1 was read as Pf Dd2 inh 10µM*.
`CCOc1ccc(-c2[nH]ncc2CNC(=O)c2ccc(N(C)C)cc2)cc1` gave Pf Dd2 inh -10%.
For CCc1ccc(-c2cn3c(n2)sc2cc(C(=O)NCCCc4ccccc4)ccc23)cc1 the results were Pf Dd2 inh inactive.
For COC(=O)[C@@H]1Cc2ncn(Cc3ccccc3)c2CN1S(=O)(=O)c1cccc(C(F)(F)F)c1 the results were Pf Dd2 inh inactive.
Screening CCOC(=O)C1=C(CN2CCN(c3cccc(Cl)c3)CC2)NC(=O)NC1c1ccc(Cl)cc1 (stereo not drawn) returned Pf Dd2 inh inactive.
Screening Cn1c(CNC(=O)CN2CC3CC(C2)[C@H]2CCCC(=O)N2C3)nc2ccccc21 (stereo partly drawn) returned Pf Dd2 inh -8%.
`CCCCNC(=O)C1c2ccccc2C(=O)N(CCOC)C12CCCCC2` (stereo not drawn) gave Pf Dd2 inh -13%.
`Cc1cccc(C(=O)N2CCC(c3n[nH]c(=O)n3Cc3ccc(F)cc3)CC2)c1` gave Pf Dd2 inh inactive.
Screening CCCCN1C(=O)[C@@H]2C[C@@H](O)CN2C2(CN(C3CCN(C)CC3)C2)C1=O returned Pf Dd2 inh 2%[44.1 µM].
For Cc1ccc(NC(=O)C2CCN(c3cn[nH]c(=O)c3)C2)cc1 (stereo not drawn) the results were Pf Dd2 inh 2%.
CNC(=O)c1cc(-c2cccc(OC)c2OC)cc2c1OCCN2Cc1cccnc1 was read as Pf Dd2 inh 13µM*.
For O=C1c2[nH]nc(-c3ccccc3O)c2C(c2cccc(OCc3ccccc3)c2)N1CCCO (stereo not drawn) the results were Pf Dd2 inh 11µM*.
COc1ccc(C(=O)N2CCC3(CC2)OCC(C(=O)NC2CC2)N3C(=O)c2cccc(C)c2)cc1 (stereo not drawn) was read as Pf Dd2 inh 5%.
`Cc1ccc(CNC(=O)c2ccc(Nc3nc4ccccc4n4nnnc34)cc2)cc1` gave Pf Dd2 inh -3%.
For O=C(CC1CCCCC1)Nc1cccc(-c2nnc3n2CCCC3)c1 the results were Pf Dd2 inh -7%.
CCN1c2cc(C(=O)N3CCN(c4ccc(OC)cc4)CC3)ccc2C(=O)N2CCCCC21 (stereo not drawn) was read as Pf Dd2 inh -10%.
`CCn1c(CN(C)C)nnc1C1CCN(Cc2cnc(N(C)C)s2)CC1` gave Pf Dd2 inh 0%.
Screening CN1CCN(Cc2nc(C3(O)CCN(C)CC3)cs2)CC1 returned Pf Dd2 inh 4%[44.1 µM].
Screening CCN1CCC(N2CC[C@@H]3C(=O)NCCCCCCN(Cc4ccncc4)[C@@H]3C2)CC1 returned Pf Dd2 inh 4%.
O=[S+]1([O-])NCC2(CCCN(Cc3ccc(Cl)cc3)C2)Oc2ncccc21 (stereo not drawn) was read as Pf Dd2 inh -29%.
`NC(=O)CN1CCOC(Cc2cccc(C(F)(F)F)c2)C1` (stereo not drawn) gave Pf Dd2 inh -4%.
For Cc1ccccc1NC(=O)Cn1c(C)cc2nc3n(c(=O)c21)CCCCC3 the results were Pf Dd2 inh -22%.
COc1ccc(CCNC(=O)c2ccc3c(c2)N(Cc2cccc(Cl)c2)C(=O)CS3)cc1OC was read as Pf Dd2 inh -4%.
Oc1ccccc1CN1CCNc2cc(Nc3cccnc3)ncc2C1 was read as Pf Dd2 inh 8.9µM*.
For NC(=O)c1ccc(OC2CCN(C(=O)CC3CCCCC3)C2)nc1 (stereo not drawn) the results were Pf Dd2 inh -27%.
For O=C(NCCN1CCOCC1)C1CCCN(C2CCN(Cc3ccncc3)CC2)C1 (stereo not drawn) the results were Pf Dd2 inh -15%.
Screening CCC(CC)C(=O)NC[C@@H]1C=C(C)[C@H](Cc2nc3ccc(C(=O)OC)cc3[nH]2)C[C@H]1C(C)C returned Pf Dd2 inh -1%.
`Cn1cc([C@@H](NC(=O)CCc2c[nH]c3ccccc23)C2CC(O)C2)cn1` (stereo partly drawn) gave Pf Dd2 inh -3%.
O=C1CO[C@H]2CN(c3ncccn3)C[C@H]2N1Cc1ccncc1 was read as Pf Dd2 inh 21%[44.1 µM].
For O=C(c1ccccc1)N1CCC2(CC1)N=C(c1cccc(Br)c1)NO2 the results were Pf Dd2 inh inactive.
For C[S+](=O)([O-])c1ccc(-c2nccc3c(=O)cc(-c4ccncc4)oc23)cc1 the results were Pf Dd2 inh inactive.
Screening COc1ccccc1CNC(=O)c1ccc(CSc2nc3ccncc3n2Cc2cccc(F)c2)cc1 returned Pf Dd2 inh 3.5µM*.
Screening COc1ccccc1CNC(=O)CN1CCC(O)(c2ccc(F)cc2)CC1 returned Pf Dd2 inh -23%.
For CCC1=C(C(=O)OC)C(c2ccccc2C)N2C(CC(=O)NCC3CC3)=CSC2=N1 (stereo not drawn) the results were Pf Dd2 inh -13%.
O=C(NC[C@H]1O[C@H](Cc2cc(-c3ccc(F)cc3)on2)CC[C@@H]1O)c1ccc(F)cc1 was read as Pf Dd2 inh -3%[44.1 µM].
`COc1ccc(C(=O)NC2CCN(C(=O)N3CC4CC(C3)[C@H]3CCCC(=O)N3C4)CC2)c(OC)c1` (stereo partly drawn) gave Pf Dd2 inh -27%.
Screening O=C(CC1CCCN(c2cnn(CC3CC3)c(=O)c2)C1)NCc1cc(F)ccc1F (stereo not drawn) returned Pf Dd2 inh inactive.
Screening O=C(Cc1ccncc1)N1CC(F)(F)C[C@H]1c1nc(C2CC2)no1 returned Pf Dd2 inh -16%.
Screening Cc1nnc(N2CCN(C(=O)NCCC(C)C)CC2)c2nn(-c3ccc(Cl)cc3)c(C)c12 returned Pf Dd2 inh 1%.
COCc1nc(C2CC(N)C2)cc(N2CC(c3nccs3)C2)n1 (stereo not drawn) was read as Pf Dd2 inh -6%.
Cc1nc(C)c(C(=O)N2CCC(Cc3noc(C4CC4)n3)C2)s1 (stereo not drawn) was read as Pf Dd2 inh inactive.
Screening Cc1cccc(N2CCN(C(c3ccc(F)cc3)c3nnc(-c4ccccc4)o3)CC2)c1C (stereo not drawn) returned Pf Dd2 inh 11µM*.
Screening CN(C)CCNC(=O)c1cc(-c2ccc(F)cc2)cc2ncn(C)c12 returned Pf Dd2 inh inactive.
Screening CCOc1ccc(CN(CCc2ccc3c(c2)OCO3)Cc2cccc(OC)c2)cc1 returned Pf Dd2 inh -1%.
Screening CCOc1ccc(-c2nnc(SCC(=O)Nc3ccc(C)cc3Cl)o2)cc1 returned Pf Dd2 inh 13%.
For Cc1ccc(C)c(CN2C(=O)c3ccccc3Sc3ccc(C(=O)NCc4ccc5c(c4)OCO5)cc32)c1 the results were Pf Dd2 inh 8.9µM*.
Screening O=C(NCCn1ccn2nc(-c3ccc(F)cc3)cc2c1=O)c1ccsc1 returned Pf Dd2 inh inactive.
